These results are taken from PubChem BioAssay (Tox21).

“And” between values parts separate entries of the source, which are not always exact repeats. Equal entries are not always repeated. Records with an inconclusive call do not appear. The source made the active and inactive calls. Unless noted, calls come from the whole dose curve; as a rule, active = well fitted curve in the direction sought with a large enough effect in the repeat runs; inconclusive = weak or mixed curves; inactive = no such curve, though single readings can be large; an effect the other way counts as inactive or inconclusive.
% is set by controls: 0 for no effect and ±100 for the full control effect.

The nature of the first assay: qHTS assay to identify small molecule agonists of H2AX - cell viability counter screen (AID 1224847; calls by dose curve; note: nearly all actives have a fitted effect of over 30% in size; note: potency is the fitted concentration of half-maximal effect; for activity change, negative = cytotoxicity: top concentration of the series differs between compounds). The conditions noted are these: CHO-K1 viability, CellTiter-Glo luminescence, 3 h; series mostly up to 154 µM; activity change, negative = cytotoxicity: at the top concentration. Summed up: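 We seed wild-type CHO-K1 cells overnight, treat them for 3 hr at 37C with compounds in 15-concentration series, and quantify remaining viability by CellTiter-Glo luminescence.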
(qHTS replaces the single test concentration by a dilution series.)
As to `Oc1c(Br)cc(Br)c2cccnc12`, the “activity change, negative = cytotoxicity” value was 7.49% [at 70.9 µM] (inactive).
Take `CCCOc1sc(C(=O)N2CCC(c3cc(CN)ccc3F)CC2)c(C)c1Br`: the Potency is 46.3 µM (active).
As to `CCCCCCCC(C)=O`, the “activity change, negative = cytotoxicity” value is 0.323% (inactive).
Same read-out and setting: the value for `C=CCCCCCCC=C` was -2.83% (inactive); that for `Cc1cc(C)c(C=O)c(C)c1` was 1.34% (inactive).
The same measure, in the same setting: the value for `C/C=C/C=N/NC(=O)c1ccncc1` was 9.94% [at 70.9 µM] (inactive).
`COc1ccc(-n2nc(CCC(=O)N(C)O)cc2-c2ccc(Cl)cc2)cc1`: the “activity change, negative = cytotoxicity” value was 0.878% [at 70.9 µM] (inactive).

A further assay is described as follows: qHTS assay to identify small molecule antagonists of the estrogen related receptor (ERR) signaling pathway from Tox21 library (AID 1224848). Note: nearly all actives have a fitted effect of over 50% in size. Note: potency is the fitted concentration of half-maximal effect. The conditions noted are these: ERR reporter cell line, luciferase antagonist mode, 18 h; series mostly up to 92.4 µM; activity, negative = inhibition: at the top concentration. Put shortly: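 Screening used an ERR reporter line supplied by NTP, exposed for 18 h at 37 C to library compounds delivered in DMSO. Signal was luciferase luminescence developed with ONE-Glo at room temperature for 30 min.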
Regarding `C=C[C@](C)(O)CC[C@@H]1[C@@]2(C)CCCC(C)(C)[C@@H]2CC[C@@]1(C)O`, the Potency is 27.3 µM (active).
Same read-out and setting: the value for `Clc1ccc(C(Cn2ccnc2)OCc2c(Cl)cccc2Cl)c(Cl)c1` (stereo not given) was 26.6 µM (active); that for `Cc1nc(Nc2ncc(C(=O)Nc3c(C)cccc3Cl)s2)cc(N2CCN(CCO)CC2)n1` was 8.41 µM (active); that for `CCOC(=O)N1CCC(=C2c3ccc(Cl)cc3CCc3cccnc32)CC1` was 30.6 µM (active) and 26.6 µM (active).
As to `Cc1ccc(CCn2c3c(c4cc(Cl)ccc42)CN(C)CC3)cn1`, the “activity, negative = inhibition” value is 76% [at 42.5 µM] (inactive).
Turning to `NC(=O)c1nc(-c2cccc(-c3cc(F)ccc3OCC(F)(F)C(F)(F)F)c2)n[nH]1`, the Potency is 17.2 µM (active).
Same read-out and setting: the value for `CCOC(=O)C1=C(C)NC(C)=C(C(=O)OCC)C1c1ccccc1/C=C/C(=O)OC(C)(C)C` was 13.3 µM (active); that for `Oc1c(Br)cc(Br)c2cccnc12` was 18.8 µM (active).
As for `CCC(C)(C)c1cc(O)c(C(C)(C)CC)cc1O`, the Potency was 68.6 µM (active).
For `O=C1c2c(O)ccc(O)c2C(=O)c2c(NCCNCCO)ccc(NCCNCCO)c21`, the Potency is 0.75 µM (active).
Same read-out and setting: the value for `CCCOc1sc(C(=O)N2CCC(c3cc(CN)ccc3F)CC2)c(C)c1Br` was 49.9 µM (active).

A further assay in a line: qHTS assay to identify small molecule agonists of the estrogen related receptor (ERR) signaling pathway from Tox21 library (AID 1224849; calls by dose curve; note: nearly all actives have a fitted effect of over 15% in size). The conditions noted are these: ERR reporter cell line, ONE-Glo luciferase, 18 h; at 92.4 µM (top of the series) unless noted. Put shortly: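 ERR reporter cells (NTP line) pre-incubated 6 hours at 37 C, then exposed to compounds for 18 hours at 37 C. ONE-Glo luciferase luminescence was read after 30 minutes at room temperature.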
As to `C=C[C@](C)(O)CC[C@@H]1[C@@]2(C)CCCC(C)(C)[C@@H]2CC[C@@]1(C)O`, the activity change, positive = activation was -46.9% (inactive).
Turning to `Clc1ccc(C(Cn2ccnc2)OCc2c(Cl)cccc2Cl)c(Cl)c1` (stereo not given), the activity change, positive = activation is -58.8% [at 42.5 µM] (inactive).
On the same count and under the same terms, the value for `Cc1nc(Nc2ncc(C(=O)Nc3c(C)cccc3Cl)s2)cc(N2CCN(CCO)CC2)n1` was -44.6% [at 42.5 µM] (inactive).
On the same count and under the same terms, the value for `Cc1ccc(CCn2c3c(c4cc(Cl)ccc42)CN(C)CC3)cn1` was 48.3% [at 42.5 µM] (active); that for `NC(=O)c1nc(-c2cccc(-c3cc(F)ccc3OCC(F)(F)C(F)(F)F)c2)n[nH]1` was -59.7% (inactive).
Still for that read-out and setting: the value for `CCOC(=O)C1=C(C)NC(C)=C(C(=O)OCC)C1c1ccccc1/C=C/C(=O)OC(C)(C)C` was -56.8% [at 42.5 µM] (inactive); that for `Oc1c(Br)cc(Br)c2cccnc12` was -61.3% [at 42.5 µM] (inactive).
With `CCC(C)(C)c1cc(O)c(C(C)(C)CC)cc1O`, the activity change, positive = activation was -67.5% (inactive).
On to `O=C1c2c(O)ccc(O)c2C(=O)c2c(NCCNCCO)ccc(NCCNCCO)c21`, for which the activity change, positive = activation is -59.3% [at 42.5 µM] (inactive).
On the same count and under the same terms, the value for `CCCOc1sc(C(=O)N2CCC(c3cc(CN)ccc3F)CC2)c(C)c1Br` was -71.6% (inactive).
Same read-out and setting: the value for `CC(=O)OC(OC(C)=O)c1ccc([N+](=O)[O-])o1` was -81.4% (inactive).

Another assay can be described thus: qHTS RealTime-Glo MT Cell Viability Assay in HepG2 cells - 24 hour (AID 1224867). Note: nearly all actives have a fitted effect of over 50% in size. Note: potency is the fitted concentration of half-maximal effect. The note with it: RealTime-Glo luminescence; series mostly up to 76.8 µM; activity change, negative = cytotoxicity: at the top concentration. Put shortly: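 Cell number in HepG2 cultures estimated from NanoLuc luminescence generated by metabolic reduction of a prosubstrate by living cells. The homogeneous, nonlytic format allowed repeated reads at 0, 8, 16, 24, 32 and 40 h of compound exposure.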
As for `Clc1nc2ccccc2s1`, the “activity change, negative = cytotoxicity” value is 0.368% (inactive).
As for `COCC(=O)O[C@]1(CCN(C)CCCc2nc3ccccc3[nH]2)CCc2cc(F)ccc2[C@@H]1C(C)C`, the Potency was 13.4 µM (active).
In the case of `O=C(O)CCn1c2c(c3ccccc31)C[C@H](NS(=O)(=O)c1ccc(F)cc1)CC2`, the “activity change, negative = cytotoxicity” value is -0.113% [at 35.3 µM] (inactive).
On the same count and under the same terms, the value for `CC(C)=CC1CC(C)CCO1` (stereo not given) was 4.04% (inactive); that for `Clc1ccccc1CN1CCc2sccc2C1` was -5.6% [at 35.3 µM] (inactive); that for `Cc1cn[nH]c1` was 1.18% [at 35.3 µM] (inactive).
Turning to `CCCCC(CC)COC(=O)c1ccc(O)cc1` (stereo not given), the Potency entry is “inactive”.
Same read-out and setting: the value for `CC(=O)Nc1ccc(O)cc1` was “inactive”.
On to `C=CC(=C)CCC=C(C)C`, for which the “activity change, negative = cytotoxicity” value was -14.5% (inactive).
The same measure, in the same setting: the value for `c1ccc(Sc2ccccc2)cc1` was -0.605% (inactive); that for `CC(CN(C)C)CN1c2ccccc2CCc2ccccc21` (stereo not given) was -15.8% [at 35.3 µM] (inactive).
`CN(C)CCCN1c2ccccc2CCc2ccccc21`: the “activity change, negative = cytotoxicity” value is -15% [at 35.3 µM] (inactive).
As for `Oc1c(Br)cc(Br)c2cccnc12`, the “activity change, negative = cytotoxicity” value is -12% [at 35.3 µM] (inactive).
In the case of `O=C1c2c(O)ccc(O)c2C(=O)c2c(NCCNCCO)ccc(NCCNCCO)c21`, the Potency is 9.52 µM (active).
In the case of `CCCOc1sc(C(=O)N2CCC(c3cc(CN)ccc3F)CC2)c(C)c1Br`, the Potency was 22.5 µM (active).
Regarding `CCCCCCCC(C)=O`, the “activity change, negative = cytotoxicity” value is 2.18% (inactive).
Same read-out and setting: the value for `C=CCCCCCCC=C` was -0.237% (inactive); that for `Cc1cc(C)c(C=O)c(C)c1` was 0.666% (inactive); that for `C/C=C/C=N/NC(=O)c1ccncc1` was -2.05% [at 35.3 µM] (inactive).

The next assay is described as follows: qHTS RealTime-Glo MT Cell Viability Assay in HEK293 cells - 32 hour (AID 1224868). For activity change, negative = cytotoxic: top concentration of the series differs between compounds. Note: nearly all actives have a fitted effect of over 50% in size. Note: potency is the fitted concentration of half-maximal effect. The conditions noted are these: RealTime-Glo luminescence; series mostly up to 76.8 µM; activity change, negative = cytotoxic: at the top concentration. Put shortly:
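Homogeneous bioluminescent viability format in HEK293 cells (600 cells/well). Following 5 h at 37 C/5% CO2, 23 nL compound was pintooled; the signal was measured repeatedly during 40 h incubation.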
In the case of `Clc1cccnc1`, the “activity change, negative = cytotoxic” value was -5.33% (inactive).
As to `C=C[C@](C)(O)CC[C@@H]1[C@@]2(C)CCCC(C)(C)[C@@H]2CC[C@@]1(C)O`, the Potency was 21.9 µM (active).
For `Clc1ccc(C(Cn2ccnc2)OCc2c(Cl)cccc2Cl)c(Cl)c1` (stereo not given), the Potency was 16.9 µM (active).
The same measure, in the same setting: the value for `Cc1nc(Nc2ncc(C(=O)Nc3c(C)cccc3Cl)s2)cc(N2CCN(CCO)CC2)n1` was 30.1 µM (active).
Consider `Clc1nc2ccccc2s1`, for which the “activity change, negative = cytotoxic” value is -6.56% (inactive).
`O=C(O)CCn1c2c(c3ccccc31)C[C@H](NS(=O)(=O)c1ccc(F)cc1)CC2`: the “activity change, negative = cytotoxic” value is 14% [at 35.3 µM] (inactive).
Same read-out and setting: the value for `CC(C)=CC1CC(C)CCO1` (stereo not given) was 2.83% (inactive); that for `CCC(=O)CC(C)CC` (stereo not given) was 3.77% [at 0.29 µM] (inactive).
Same read-out and setting: the value for `O=Cc1ccc(F)cc1` was -1.71% (inactive).
For `Cc1ccc(CCn2c3c(c4cc(Cl)ccc42)CN(C)CC3)cn1`, the Potency is 19 µM (active).
`Cc1cn[nH]c1`: the “activity change, negative = cytotoxic” value is 6.49% [at 35.3 µM] (inactive).
Consider `CCCCC(CC)COC(=O)c1ccc(O)cc1` (stereo not given), for which the Potency is 54.7 µM (active).
Same read-out and setting: the value for `CC(=O)Nc1ccc(O)cc1` was “inactive”.
With `C=CC(=C)CCC=C(C)C`, the “activity change, negative = cytotoxic” value was 14.5% (inactive).
Still for that read-out and setting: the value for `CN(C)CCCN1c2ccccc2CCc2ccccc21` was -29.2% [at 35.3 µM] (inactive).
In the case of `O=C1c2c(O)ccc(O)c2C(=O)c2c(NCCNCCO)ccc(NCCNCCO)c21`, the Potency is 0.0239 µM (active).
The same measure, in the same setting: the value for `CCCOc1sc(C(=O)N2CCC(c3cc(CN)ccc3F)CC2)c(C)c1Br` was 22.5 µM (active).
For the compound `CCCCCCCC(C)=O`, the “activity change, negative = cytotoxic” value is 0.262% (inactive).
The same measure, in the same setting: the value for `C=CCCCCCCC=C` was 2.79% (inactive).
For the compound `CC(=O)OC(OC(C)=O)c1ccc([N+](=O)[O-])o1`, the Potency is 44.4 µM (active).
In the case of `Cc1cc(C)c(C=O)c(C)c1`, the “activity change, negative = cytotoxic” value was 13.2% (inactive).
As for `CCCCCCC(C)Nc1ccc(Nc2ccccc2)cc1` (stereo not given), the Potency was 24.5 µM (active).
